From PubChem
BJeLR lethal – BJeLR cell viability loss; inhibition, % (no concentration beside the values); 0.17% of 300,000 active; BJeLR (HRASV12) viability, CellTiter-Glo ATP luminescence, 48 h; AID 1554; in the data active means inhibition above about 50%; inconclusive means no clear call, values can overlap the other calls
BoNT F protease – BoNT F light chain protease inhibition; Multiplex microsphere protease cleavage assay, flow cytometry; inhibition, % at 10 µM; 0.22% of 360,000 active; in the data active means inhibition above about 35%, passing the limit was not always enough; inconclusive means no clear call, values can overlap the other calls
Bead autofluor – counter-screen for toxin protease inhibitors: compound fluorescence. fluorescence intensity (no concentration beside the values). AID 624483. 3.1% of 360,000 active. compound autofluorescence counterscreen, microsphere flow cytometry; hits give high values; in the data active means fluorescence intensity above about 16000; inconclusive means no clear call, values can overlap the other calls
Anthrax LF prot – inhibitors of Bacillus anthracis lethal factor protease | P15917 | multiplex microsphere protease cleavage assay, LF | inhibition, % at 10 µM | 0.12% of 360,000 active
BoNT-A LC inh2 – inhibitors of Botulinum neurotoxin A light chain protease. multiplex microsphere protease substrate cleavage, flow cytometry. inhibition, % at 10 µM. 0.17% of 360,000 active
Each line names hits and unclear results; the compound was inactive in the other large screens. Shown are actives, neighbours in structure and some others; about 3.5% of the full set was active somewhere. Unless noted, no stated cut-off is given here; in the data, active means inhibition above about 30%; inconclusive means no clear call, values can overlap the other calls; inactive means below that.

c1ccc(-c2cnc(-c3ccccc3)nc2)cc1	BoNT-A LC inh2 inconclusive
Cn1cnc(S(=O)(=O)N2CCCCC2c2cc(C(=O)Nc3ccc(F)c(Cl)c3)no2)c1 (stereo unspecified)	none (no result: BJeLR lethal)
Cc1cc(C)cc(C(=O)N2CCCCCC2)c1	Bead autofluor 23038
CC(=O)N1CCC2(CC1)CC(=O)c1cc(OCC(=O)N3CCCC3)ccc1O2	none
Cc1csc(NC(=O)c2ccc(Cn3nc(C)c(Br)c3C)o2)n1	none
CC(O)(c1ccc(F)c(F)c1)c1nc(-c2cccc(C#N)c2)cs1 (stereo unspecified)	none (no result: BJeLR lethal)
CC(C(=O)Nc1ccc(C(=O)O)cc1)N1C(=O)c2ccccc2C1=O (stereo unspecified)	Bead autofluor 20892
Cc1cc(-c2csc(NC(=O)c3cc4ccccc4o3)n2)c(C)n1C	Bead autofluor 23885
CCOC(=O)c1cc2c(C)n(-c3ccc(C)cc3)c(C)c2ccc1=O	Bead autofluor 22981
O=C(Nc1scc(-c2ccccc2)c1C(=O)O)c1ccccc1F	BoNT F protease inconclusive
CSc1nncn1/N=C/c1ccc2c(c1)OCO2	Bead autofluor 23493
Cc1cc(=O)[nH]c(N2CCN(Cc3ccccc3)CC2)n1	none
Cc1ccc(NCC(O)C(O)C(O)CO)cc1C (stereo unspecified)	Bead autofluor 20300
Fc1ccc(CN2CCCCCC2)c(F)c1	Bead autofluor 22437 (no result: BJeLR lethal)
CC(C)C[C@H]1CN(CCCC[C@H]2CNC(=O)C(=O)N2CC2CCCCC2)C(=O)C(=O)N1Cc1ccccc1	none (no result: BJeLR lethal)
COc1ccc2nc(C)cc(N3CCOCC3)c2c1	Bead autofluor 19626
COc1ccccc1NC(=O)c1ccccc1NC(=O)c1cc(Cl)ccc1NC(=O)c1ccco1	Bead autofluor 21221, BoNT-A LC inh2 inconclusive
COc1ccc(/C=C/C(=O)c2sc(-c3ccccc3)nc2C)cc1	Bead autofluor 23221
CCOC(=O)N1CCN(C(=O)CSCc2nc(-c3ccccc3F)oc2C)CC1	Bead autofluor inconclusive
CC12CN3CC(C)(CN(C1)C3c1ccc(Br)cc1)C2 (stereo unspecified)	Bead autofluor 22475
CCc1nc2ccc(C(=O)Nc3cc(-c4ccccc4)ccc3OC)cn2c1N(CCN(C)C)CC1CC1	none (no result: BJeLR lethal)
O=S1(=O)c2ccc(Br)cc2N2CCC[C@@H]2CN1Cc1ccccc1	none (no result: BJeLR lethal)
CC(=O)c1ccc(-c2cnc3c(NC=O)cc(-c4ccccc4Oc4ccccc4)cn23)cc1	none (no result: BJeLR lethal)
CCCCn1c(Cn2nc(C(=O)O)c3ccccc3c2=O)nc2cc(S(N)(=O)=O)ccc21	none
CN1CCN(c2nc(-c3ccco3)cc(C(F)(F)F)n2)CC1	Bead autofluor 17518
O=[N+]([O-])c1cccc(S(=O)(=O)N2CCC(c3nc(-c4ccncc4)no3)CC2)c1	none
C[C@H]1CN([C@@H](C)CO)C(=O)CCCn2nncc2CO[C@H]1CN(C)C(=O)Nc1cccc(Oc2ccccn2)c1	none (no result: BJeLR lethal)
Cc1cn2c(-c3ccncc3)nnc2s1	none
O=C1NC2(CCCCC2)N=C1c1ccc(Br)cc1	none
O=C(COC(=O)c1cccc(S(=O)(=O)Nc2ccc(F)cc2)c1)NCCN1C(=O)CSC1=O	BoNT F protease inconclusive
CC(C)[C@H](NC(=O)c1cccc(S(=O)(=O)N2CCCC2)c1)c1nc2ccccc2[nH]1	none
CC(C)NC(=O)COc1ncnc2sccc12	Bead autofluor 18786
O=S(=O)(/N=C(/Nc1ccc(F)cc1F)c1ccccc1)c1ccc(Br)cc1	none (no result: BoNT F protease, Bead autofluor, Anthrax LF prot, BoNT-A LC inh2)
Cc1cnn(CCC(=O)NNC(=S)Nc2cccc(Cl)c2)c1	Bead autofluor 21961
O=C(NC1CCS(=O)(=O)C1)Oc1ccc(Cl)cc1 (stereo unspecified)	none
C=CCOc1ccccc1C1NC(=O)NC(C)=C1C(=O)NCc1ccccc1 (stereo unspecified)	Bead autofluor 17255, BoNT-A LC inh2 inconclusive
Cc1ccccc1C(O)c1ccncc1 (stereo unspecified)	Bead autofluor 19164
C=CC[C@@H](CC(=O)N(CCO)Cc1ccccc1)C(=O)N[C@H](COC(=O)[C@H](CC=C)CC(=O)OC(C)(C)C)Cc1c[nH]c2ccccc12	none (no result: BJeLR lethal)
CC(C)n1nnnc1C1c2ccccc2C(=O)N1C1CC1 (stereo unspecified)	none (no result: BJeLR lethal)
CC(C)CN(Cc1cc2ccccc2[nH]c1=O)C(=O)c1cccnc1	Bead autofluor 22057, BoNT-A LC inh2 inconclusive
COC(=O)CN1C(=O)CSc2ccc(S(=O)(=O)N3CCC(C)CC3)cc21	none (no result: BJeLR lethal)
Cc1cccc(N2CCN(C(=O)CSCc3c(C)noc3C)CC2)c1C	Bead autofluor 23925
COc1cccc(C2NC(=O)NC(C)=C2C(=O)Nc2cc(OC)ccc2OC)c1 (stereo unspecified)	Bead autofluor 17900
CCSC1=N/C(=C\c2ccc(C(=O)O)cc2)C(=O)S1	none
Oc1c(C2=NCCNC(C(F)(F)F)=C2)ccc2ccccc12	none
Cc1cc(C)c2c(=O)n(CC(=O)Nc3ccc(Br)c(C)c3)sc2n1	none
O=C(CSc1ncn[nH]1)N1CCN(S(=O)(=O)c2ccc(Cl)cc2)CC1	Bead autofluor 21069
CC(C)CC(N)c1csc(NC(=O)c2cc(C(C)(C)C)nn2Cc2ccccc2)n1 (stereo unspecified)	none (no result: BJeLR lethal)
COc1ccc(Cl)cc1C(=O)NNC(=O)c1cccs1	none (no result: BJeLR lethal)
CCc1nc2ccc(C(=O)N3CCN(S(=O)(=O)CC)CC3)cn2c1N(CC)C(=O)NCCc1ccccc1	none (no result: BJeLR lethal)
CSc1ccccc1CNc1nc(NCC2CC2)nc2ccsc12	none (no result: BJeLR lethal)
O=C(O)CCc1ccc(-c2ccccc2)n1NC(=O)c1cccs1	none
O=C(c1cccs1)N(Cc1ccco1)C1CCS(=O)(=O)C1 (stereo unspecified)	Bead autofluor 22695
COc1ccc(NC(=O)CSc2n[nH]c(C(C)C)n2)c([N+](=O)[O-])c1	none
CCOC(=O)CN(C(=O)CSc1nnc2c(n1)[nH]c1ccc(OC)cc12)c1ccc(F)cc1	Bead autofluor 22990
CCOC(=O)CNC(=O)C1(c2ccccc2)CCCC1	Bead autofluor 16511
Cc1cc(C(=O)Nc2ncn(Cc3ccc(F)cc3)n2)ccc1[N+](=O)[O-]	none
Cc1ccc(S(=O)(=O)N2CCCC(C(=O)NCc3ccc4c(c3)OCO4)C2)cc1 (stereo unspecified)	none
CCOC(=O)[C@]12CCC=C1N(Cc1cccc3ccccc13)C(=O)[C@H](CC(=O)N1CCCC1)C2	none (no result: BJeLR lethal)
COC(=O)[C@H](CC(C)C)NC(=O)NC1CCCCC1C (stereo partly specified)	Bead autofluor 17745
CCOC(=O)N1CCN(C(=O)COc2ccc3c(c2)C(=O)CC(C)(C)O3)CC1	none
CC(C)(CO)NC(=O)C12CC3CC(CC(Br)(C3)C1)C2	BoNT F protease inconclusive, BoNT-A LC inh2 inconclusive
CN1CCN(c2ccc([N+](=O)[O-])c3no[n+]([O-])c23)CC1	BJeLR lethal 71
N#CCCN/N=C(\Cc1nc2ccccc2[nH]1)c1ccccc1	Bead autofluor 22721
Cc1onc(-c2ccccc2)c1-c1n[nH]c(=S)n1-c1ccccc1Cl	Bead autofluor 22416
Cc1ccc(-c2cnc(C(O)c3cc(C)cc(C)c3)[nH]2)cc1 (stereo unspecified)	none (no result: BJeLR lethal)
O=[N+]([O-])c1ccc(N(CCO)CCO)c2c1no[n+]2[O-]	none (no result: BJeLR lethal)
COc1ccc(CNc2nc3ccccc3n2C)c(OC)c1	none
